Source: PubChem (National Center for Advancing Translational Sciences (NCATS))
G9a block – G9a (human) methyltransferase inhibition | G9a H3K9 monomethylation, AlphaScreen, 2 h | Potency, µM (titrated, usually from 102 µM), most hits filed as inhibitors | 350,000 tested, 8.8% active | AID 504332; note: nearly all actives have a fitted effect of over 75% in size
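G9a (20 nM) was preincubated 15 min with compound, then reacted 2 h at room temperature with 500 nM biotin-H3K9 peptide and 20 µM SAM. Monomethyl-H3K9 detected by AlphaScreen using anti-H3K9me1 antibody.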
Sfp inh – blocks B. subtilis Sfp PPTase activity; Q9F4F7; Biochemical Sfp PPTase activity, qHTS; Potency, µM, hits mostly inhibitors; 310,000 tested, 3.5% active; AID 1490;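 note: the enzyme is Sfp with the accession as filed and its product quenches rhodamine fluorescence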
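Fluorescence-quenching assay: 15 nM Sfp-PPTase preincubated 15 min at room temperature with compound, then 5 uM rhodamine-CoA and 12.5 uM BHQ-2-labelled YbbR peptide added. Fluorescence (ex 525/em 598 nm) read at start and after 30 min; difference gives rate.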
HP1b binding inh – HP1-beta chromodomain-methylated histone interaction inhibition; Potency, µM (highest dose often 114 µM), hits mostly inhibitors; 390,000 tested, 0.56% active; P83916; AID 540317; AlphaScreen HP1-beta / biotin-H3K9me3 peptide binding; note: nearly all actives have a fitted effect of over 70% in size
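HP1-beta protein (50 nM final) preincubated 30 min at room temperature with biotinylated H3(1-18)K9me3 peptide (50 nM) in PBS pH 7.4, 0.01% Tween-20, then compound added for 30 min. AlphaScreen streptavidin donor/nickel chelate acceptor beads (10 ug/mL final), 30 min dark, luminescence read.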
BAZ2B inh – inhibitors of human BAZ2B bromodomain; 360,000 tested, 4.4% active; Potency, µM (series often up to 114 µM), hits mostly inhibitors; AID 504333; Q9UIF8; AlphaScreen BAZ2B-H3K14Ac peptide displacement; note: nearly all actives have a fitted effect of over 60% in size
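Compounds, titrated to a top concentration of 110 uM, were incubated 30 min at room temperature with preformed BAZ2B/acetyl-K14 H3 peptide complex (50 nM each). Proximity signal was measured by AlphaScreen after 20 min with beads.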
L3MBTL1 block – blocks human L3MBTL1; AlphaScreen L3MBTL1–H3K9me1 peptide binding; 230,000 tested, 0.66% active; Potency, µM (highest dose often 57.1 µM), actives largely listed as inhibitors; Q9Y468; note: nearly all actives have a fitted effect of over 60% in size
Target sequence (Q9Y468 whole entry, looked up): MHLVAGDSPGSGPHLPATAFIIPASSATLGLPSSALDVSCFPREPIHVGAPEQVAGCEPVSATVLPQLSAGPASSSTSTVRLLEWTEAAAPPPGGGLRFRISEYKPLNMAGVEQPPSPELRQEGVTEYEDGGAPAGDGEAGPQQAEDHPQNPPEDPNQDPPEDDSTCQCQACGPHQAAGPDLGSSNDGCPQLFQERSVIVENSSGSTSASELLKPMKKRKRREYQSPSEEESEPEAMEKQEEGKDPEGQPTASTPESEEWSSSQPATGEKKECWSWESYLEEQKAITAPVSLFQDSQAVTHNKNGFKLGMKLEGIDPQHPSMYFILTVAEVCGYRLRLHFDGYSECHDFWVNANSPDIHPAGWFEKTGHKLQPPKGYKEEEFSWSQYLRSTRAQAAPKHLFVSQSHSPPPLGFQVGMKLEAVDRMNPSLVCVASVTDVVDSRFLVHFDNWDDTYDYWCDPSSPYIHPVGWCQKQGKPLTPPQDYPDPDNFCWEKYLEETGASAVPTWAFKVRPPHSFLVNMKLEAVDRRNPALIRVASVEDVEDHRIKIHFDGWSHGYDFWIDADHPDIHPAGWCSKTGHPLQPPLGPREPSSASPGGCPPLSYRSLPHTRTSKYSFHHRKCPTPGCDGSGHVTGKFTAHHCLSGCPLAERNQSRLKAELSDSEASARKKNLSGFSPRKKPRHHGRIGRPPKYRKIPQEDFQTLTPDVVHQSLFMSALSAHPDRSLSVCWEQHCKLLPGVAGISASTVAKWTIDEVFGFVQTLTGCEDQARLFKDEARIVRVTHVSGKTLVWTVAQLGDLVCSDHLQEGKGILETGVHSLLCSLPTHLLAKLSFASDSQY
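Displacement of a biotinylated histone H3(1-15) peptide monomethylated at Lys9 (75 nM) from L3MBTL1 (50 nM) was measured by AlphaScreen after a 30 min room-temperature compound incubation; cefsulodin titration served as intraplate control.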
JMJD2A Tudor – JMJD2A Tudor domain (human) inhibition. O75164. AlphaScreen JMJD2A-Tudor / H3K4me3 peptide binding. Potency, µM (titrated, usually from 114 µM), usual class: inhibitors. 390,000 tested, 4.4% active. AID 504339; note: nearly all actives have a fitted effect of over 50% in size
Of the large screens only hits and unclear results are named; the others gave an inactive call; ! = not active in a repeat. In the library only some 12% were active in any assay of this set; here they are far more common. Calls come from the whole dose curve; as a rule, active = well fitted curve in the direction sought with a large enough effect; inconclusive = small, poorly fitted or top-dose-only effect, or another doubt; inactive = no such curve, though single readings can be large; an effect the other way counts as inactive or inconclusive.

NC(=S)N/N=C/c1c[nH]c2ccccc12	Sfp inh 79.4µM, BAZ2B inh inconclusive, JMJD2A Tudor inconclusive (no result: G9a block, L3MBTL1 block)
CC(=O)Nc1ccc2c(c1)C(=O)c1ccccc1C2=O	none
Cc1cccc(N=Nc2c(N)n[nH]c2N)c1	BAZ2B inh 40µM, JMJD2A Tudor inconclusive
C=Cc1cc2c(cc1O)CCC1C2CCC2(C)C(O)CCC12 (configuration not stated)	none (no result: G9a block, Sfp inh, BAZ2B inh, L3MBTL1 block)
Cc1nc(-c2ccccn2)nc(SCC(=O)N2CCOCC2)c1Cl	G9a block 20µM, Sfp inh 16µM (no result: L3MBTL1 block)
Cc1ccc(NC(=O)CSCc2cc(=O)n3nc(C4CC4)sc3n2)cc1	JMJD2A Tudor 32µM (no result: L3MBTL1 block)
CNc1ccc(Br)cc(C(=O)/C=C/c2cccc(OC)c2)c1=O	G9a block 7.9µM, Sfp inh 20µM, HP1b binding inh inconclusive, BAZ2B inh 45µM, L3MBTL1 block inconclusive, JMJD2A Tudor 45µM
COc1ccc(C2CC(=O)N(CCCN(C)CCc3ccc(OC)c(OC)c3)C2)cc1 (configuration not stated)	G9a block inconclusive, Sfp inh inconclusive, HP1b binding inh inconclusive, BAZ2B inh 89.1µM, JMJD2A Tudor 100µM (no result: L3MBTL1 block)
CCOc1ccc(-n2cc(-c3ccccc3)c3c(N4CCC(C)CC4)ncnc32)cc1	BAZ2B inh inconclusive (no result: Sfp inh, L3MBTL1 block)
CCC1Nc2ncnc(N3CCCCC3)c2N(Cc2ccc(Cl)cc2)C1=O (configuration not stated)	JMJD2A Tudor inconclusive (no result: G9a block, Sfp inh, BAZ2B inh)
Cc1ccc(Cn2c(=O)n(-c3cccc(C(F)(F)F)c3)c(=O)c3c(C)c(C)sc32)c(C)c1	none (no result: Sfp inh, L3MBTL1 block)
Cc1nonc1CN(C)C(=O)c1ccc(OC2CCN(Cc3ccccn3)CC2)cc1	G9a block inconclusive
CCc1ccc(OCC2c3cc(OC)c(OC)cc3CCN2C(=S)NC)cc1 (configuration not stated)	G9a block inconclusive, BAZ2B inh inconclusive, JMJD2A Tudor inconclusive
CC(N)=NCCCC[C@@H](N)C(=O)O	G9a block 10µM! (no result: Sfp inh, HP1b binding inh, BAZ2B inh, L3MBTL1 block, JMJD2A Tudor)
Fc1c(F)c(F)c(N/N=C/c2c[nH]c3ccccc23)c(F)c1F	G9a block inconclusive, BAZ2B inh inconclusive, JMJD2A Tudor inconclusive
NC(=S)Cc1nc2n(n1)Cc1ccccc1-2	G9a block 3.98µM, Sfp inh 56.2µM, JMJD2A Tudor 25.1µM (no result: L3MBTL1 block)
COCc1cc(C)nc(N/N=C/c2ccc(-c3ccc(Cl)cc3[N+](=O)[O-])o2)c1C#N	G9a block 39.8µM, Sfp inh inconclusive, BAZ2B inh inconclusive
CCCc1cc(=O)[nH]c2nnc(SCC(=O)Nc3ccc(NC(C)=O)cc3)n12	none (no result: Sfp inh)
COc1cc(C(=O)O[C@H]2C/C(C)=C/CC/C(C)=C/[C@@H](O)C2C(C)C)ccc1O (some centres not stated)	none (no result: G9a block, HP1b binding inh, BAZ2B inh, L3MBTL1 block, JMJD2A Tudor)
COc1ccc(NC(=O)c2nc(S(C)(=O)=O)ncc2N(Cc2ccc(C)cc2)Cc2ccco2)cc1Cl	none (no result: Sfp inh, L3MBTL1 block)
Cc1cc(C)cc(NC(=O)c2cccc(C(=O)Nc3cc(C)cc(C)c3)n2)c1	G9a block inconclusive, Sfp inh 56µM, BAZ2B inh inconclusive, JMJD2A Tudor 4.5µM
O=C(CC1S/C(=N/N=C2CCCCCC2)NC1=O)Nc1ccccc1C(F)(F)F (configuration not stated)	none (no result: L3MBTL1 block)
O=C(CN1C(=O)COc2ccc(S(=O)(=O)N3CCCC3)cc21)N1CCN(c2ccccc2)CC1	none (no result: Sfp inh, L3MBTL1 block)
COc1ccc(-n2c(CC3C(=O)N(C)c4ccc(C)cc43)nc3ccccc3c2=O)cc1 (configuration not stated)	none (no result: Sfp inh, L3MBTL1 block)
CC(=O)c1cnc2c(-c3ccc(Cl)cc3)cnn2c1C	none
C(/C=C/c1ccco1)=N/N1CCN(c2ccccc2)CC1	G9a block 39.8µM, HP1b binding inh inconclusive, BAZ2B inh 28.2µM, JMJD2A Tudor inconclusive
CCOC(=O)c1ccc(NC(=O)COCc2cc(-c3ccc4c(c3)OCO4)on2)cc1	none (no result: Sfp inh, L3MBTL1 block)
CCOC(=O)c1cnc2c(C(=O)OCC)cnn2c1N	none (no result: G9a block)
Cc1cc(O)c(/C=N/Nc2ccccc2)c(=O)o1	G9a block inconclusive, Sfp inh 17.8µM, BAZ2B inh inconclusive, JMJD2A Tudor 8.91µM
O=S(=O)(c1ccc2c(Cl)cccc2c1)N1CCN(c2nc(-c3cccs3)nc3ccccc23)CC1	none (no result: G9a block, Sfp inh, BAZ2B inh, L3MBTL1 block)
COCCNC(=O)COc1ccc(Nc2ccccc2)cc1	G9a block 50µM, BAZ2B inh inconclusive
